Hit rate of the full screen: of about 9,900 compounds, about 90 (0.9%) were called active. Inconclusive results (about 2%) are left out.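 How the source made its calls: active means mean normalized replicate activity at least 50 and at least half of replicates each reaching 50; inconclusive means only one of the two criteria met; inactive means neither criterion met.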 Shown is part of a subset that was picked to be rich in actives.
assay: reduction of CTGF mRNA in DLD1 cells – DLD1 colon cancer cells, RT-qPCR, single point, primary screen (AID 743449); conditions: 24 h, at 12.5 µM, active compounds read high;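 further: 0% = neutral control wells and 100% = dasatinib control wells; higher means stronger suppression of CTGF expression like dasatinib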

SMILES | inhibition
CO[C@@H]1CC[C@@H]2CCOc3ccc(C#N)cc3C(=O)N(C)[C@H](C)C(=O)N(C)C[C@H]1O2 | -48.9% (inactive)
O=C(CC1CC1)N1CC(=O)N2[C@@H](CO)[C@H](c3ccc(C#Cc4cccc(F)c4)cc3)[C@@H]2C1 | 33% (inactive)
O=C(Nc1ccc2c(c1)[C@H]1C[C@@H](CC(=O)N3CCc4ccccc4C3)O[C@@H](CO)[C@H]1O2)c1ccc2c(c1)OCO2 | 61.8% (active)
COc1ccc(NC(=O)N[C@H]2CC[C@H](CCNC(=O)CN3CCOCC3)O[C@H]2CO)cc1 | -23.1% (inactive)
O=C(Nc1ccccc1)[C@H]1[C@H](CO)[C@H]2Cn3c(cccc3=O)[C@@H]1N2C(=O)c1ccc(F)cc1 | 11.4% (inactive)
O=C(NCC1CC1)[C@H]1[C@H](CO)[C@H]2Cn3c(ccc(-c4cccnc4)c3=O)[C@H]2N1Cc1cocn1 | -2.27% (inactive)
CN1C(=O)c2cc(NC(=O)NCc3ccccc3)ccc2OC[C@@H]2O[C@@H](CC(=O)NCC3CCCCC3)CC[C@H]21 | -20.9% (inactive)
Cc1ccc(S(=O)(=O)N2CC[C@H]3[C@H](CO)Nc4ccc(-c5cccc(C(=O)N(C)C)c5)cc4[C@H]32)cc1 | 56.9% (active)
C[C@H](CO)N1C[C@H](C)[C@H](CN(C)C(=O)Nc2cccc(C(F)(F)F)c2)OCc2ccccc2-c2ccccc2C1=O | 11.9% (inactive)
C/C=C/c1ccc([C@H]2[C@@H](CNC(=O)CC3CC3)N(C(=O)CC)[C@H]2CO)cc1 | -13.1% (inactive)
COc1ccccc1-c1ccc2c(c1)[C@@H]1[C@@H](CCN1S(=O)(=O)c1ccc(C)cc1)[C@H](CO)N2 | 37.4% (inactive)
CCCNC(=O)N1C[C@@H]2[C@H](c3ccccc31)[C@@H](CO)N2Cc1cccc(OC)c1 | -37.6% (inactive)
COCC(=O)N1CC[C@@H]2[C@H]1c1cc(C#Cc3ccc(F)cc3)ccc1N[C@@H]2CO | 22.4% (inactive)
O=C(CC1CC1)N1CC(=O)N2[C@H](CO)[C@@H](c3ccc(/C=C/c4ccccc4)cc3)[C@@H]2C1 | 24.1% (inactive)
COc1ccc2c3c(n(C)c2c1)[C@@H](CO)N(C(=O)Nc1ccc(F)cc1)CC31CCN(C(=O)c2ccc3c(c2)OCO3)CC1 | 8.8% (inactive)
C[C@@H]1CN([C@@H](C)CO)C(=O)CCCn2nncc2CO[C@H]1CN(C)C(=O)c1cc(-c2ccccc2)on1 | -32.7% (inactive)
CN1C(=O)c2cc(NC(=O)c3cccc(Cl)c3)ccc2OC[C@H]2O[C@@H](CC(=O)NC3CCCCC3)CC[C@H]21 | 19.3% (inactive)
CO[C@H]1CN(C)C(=O)c2cc(NC(=O)Nc3ccccc3F)ccc2OC[C@@H](C)N(CCC(F)(F)F)C[C@@H]1C | 8.27% (inactive)
C[C@@H]1CN([C@H](C)CO)C(=O)CCCn2nncc2CO[C@@H]1CN(C)C(=O)c1cc(-c2ccccc2)on1 | 66% (active)
O=C(C[C@@H]1CC[C@@H]2[C@H](COC[C@@H](O)CN2C(=O)c2cnccn2)O1)N1CCN(c2ccccc2)CC1 | -2.5% (inactive)
O=C(Nc1ccccc1F)N1C[C@@H]2[C@H](c3ccccc31)[C@@H](CO)N2C(=O)Cc1cccnc1 | 7.57% (inactive)
CO[C@@H]1CN(C)C(=O)c2cc(NS(=O)(=O)c3ccccc3C)ccc2OC[C@@H](C)N(S(=O)(=O)c2ccccc2)C[C@H]1C | 75.2% (active)
O=C(C[C@H]1CC[C@H]2[C@@H](COC[C@@H](O)CN2C(=O)c2cccnc2)O1)NCC1CC1 | 6.53% (inactive)

From PubChem BioAssay AID743449 (Broad Institute, 2014)
